Screening results (PubChem BioAssay)
ASM inhibitor – Inhibitors of Secretory Acid Sphingomyelinase (S-ASM): qHTS. Sphingomyelin phosphodiesterase (Homo sapiens), P17405. 340,000 tested, 0.006% active. AID 504937, 2011. placental ASM, HMU-PC fluorogenic substrate, 60 min. Potency, µM (titrated, usually from 57.5 µM), actives largely listed as inhibitors
Target sequence (P17405 47-631 limits assumed): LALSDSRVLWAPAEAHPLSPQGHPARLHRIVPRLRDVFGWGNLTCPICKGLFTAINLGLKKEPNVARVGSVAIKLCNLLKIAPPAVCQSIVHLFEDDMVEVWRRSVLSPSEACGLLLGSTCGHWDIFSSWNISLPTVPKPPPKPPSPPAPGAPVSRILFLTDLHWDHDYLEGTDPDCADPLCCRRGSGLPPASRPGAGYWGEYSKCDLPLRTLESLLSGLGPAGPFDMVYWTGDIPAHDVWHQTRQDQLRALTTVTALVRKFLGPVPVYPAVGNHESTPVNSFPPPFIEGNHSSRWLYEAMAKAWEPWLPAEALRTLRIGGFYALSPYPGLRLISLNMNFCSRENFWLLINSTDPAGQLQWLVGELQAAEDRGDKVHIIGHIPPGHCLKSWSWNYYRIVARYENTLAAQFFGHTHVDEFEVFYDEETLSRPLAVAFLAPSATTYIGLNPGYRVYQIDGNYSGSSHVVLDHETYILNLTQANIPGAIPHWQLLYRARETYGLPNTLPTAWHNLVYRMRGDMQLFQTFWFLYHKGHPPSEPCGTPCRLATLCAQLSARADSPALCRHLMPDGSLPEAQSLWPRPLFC
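Human placenta-derived ASM preincubated with compound 10 min at room temperature, then reacted with 9 uM (final) fluorogenic HMU-PC substrate for 60 min at 37 C. Stop solution raises pH to 10; fluorescence read at Ex 386/Em 447 nm.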
PKM2 act – qHTS Assay for Activators of Human Muscle isoform 2 Pyruvate Kinase | purified PKM2, Kinase-Glo ATP luminescence, activation; response scale: 0% is enzyme alone, no compound | Potency, µM (doses to about 57.5 µM), most hits filed as activators | 260,000 tested, 0.34% active | AID 1631, 2009; further: nearly all actives have a fitted effect of over 55% in size
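Purified hPK-M2 (>95% pure) converted ADP (0.1 mM final) to ATP with 0.5 mM PEP in 50 mM imidazole pH7.2, KCl, MgCl2, Tween 20, BSA; 1 h at room temperature. ATP detected by Kinase-Glo luminescence.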
IL2 activator – qHTS of IL-2 Activators. IL-2 activation reporter assay, cell-based qHTS; stimulated with anti-CD3/CD4/CD28 beads; in transgenic mouse T cells. activation, % (series mostly up to about 46 µM). 360,000 tested, 0.065% active. AID 652025, 2013; in the data active means activation above about 50%; inconclusive means mostly about 30% to 49%
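First, unstimulated transgenic mouse T cells were exposed to compound for 60 min. Next, anti-CD3/anti-CD4-coated beads with anti-CD28 were added. Finally, after 18 h at 37 degrees C, EGFP and DsRed were imaged.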
A number is an active result; . = inactive; ? = inconclusive; / = no result given; [ ] = dose if it differs, or a comment. Compounds with a hit are over-represented: about 0.33% of the library has one in this group of screens. Unless noted, the call rests on the fitted dose curve; in most records, active means well fitted curve in the direction sought with a large enough effect; inconclusive means small, poorly fitted or top-dose-only effect, or another doubt; inactive means no such curve, though single readings can be large; an effect the other way counts as inactive or inconclusive.

SMILES	ASM inhibitor	PKM2 act	IL2 activator
CCN1/C(=C2/SC(=S)N(NC(C)=O)C2=O)Sc2ccc(OC)cc21	.	.	.
Cc1occc1-c1nnc(SCCCC(=O)c2ccc(F)cc2)n1C	.	25µM	.
Cc1ccc(NC(=O)n2ncc3c(C)cccc32)cc1F	.	/	.
Cn1c(SCc2ccc(Br)cc2)nc2c(c1=O)SCC2	.	.	.
O=C1OC(c2ccccc2)=C/C1=C\N1CCOCC1	.	.	.
Cc1cc([N+](=O)[O-])ccc1-c1ccc(C2Nc3ccccc3C(=O)N2O)o1 (centres undefined)	?	14.1µM	.
CCCCCn1c(=O)[nH]c2cc(C(=O)N3CCN(c4ccccc4F)CC3)ccc2c1=O	.	.	.
CCOC(=O)N1CCC(NS(=O)(=O)c2cc3c(cc2Cl)NC(=O)CO3)CC1	.	.	.
Cn1c(SCc2cccnc2)nc2c(c1=O)SCC2	.	28.2µM	.
CCCCn1c(N)c(N(CCOC)C(=O)CC(NC(=O)c2ccccc2)c2ccccc2)c(=O)[nH]c1=O (centres undefined)	.	/	.
N#CCc1ccc(NS(=O)(=O)c2cccs2)cc1	.	17.8µM	.
Nc1nnc(SCC(=O)c2ccc3c(c2)NC(=O)CO3)s1	.	28µM	.
Cc1cc(=O)oc2cc(NS(=O)(=O)c3ccccc3)ccc12	.	16µM	.
Cn1cnnc1SCC(=O)c1ccc2c(c1)NC(=O)CO2	.	/	.
O=[N+]([O-])c1ccc2nc(SCc3cn4ccccc4n3)[nH]c2c1	.	.	.
CN1/C(=C\C=C(C#N)C#N)C(C)(C)c2ccccc21	.	.	142.6
Cn1c(=O)c2cc(S(=O)(=O)NC(C(=O)Nc3cccc(F)c3)c3ccccc3)ccc2n(C)c1=O (centres undefined)	.	.	.
S=C(Nc1ccc2cn[nH]c2c1)Nc1ccc(Cl)cc1Cl	.	.	.
c1ccc2c(c1)ncn2Cc1nnc2sc(-c3ccncc3)nn12	.	8.9µM	.
CN1CCc2nc(SCC(=O)Nc3ccc(OC(F)(F)F)cc3)c(C#N)c(-c3cccs3)c2C1	.	.	.
Cc1cccc2cc(C(c3nnnn3Cc3ccccc3)N3CCCc4ccccc43)c(=O)[nH]c12 (centres undefined)	.	.	.
COc1cc2c(cc1OC)CN(S(=O)(=O)c1ccc3c(c1)OCCO3)CC2	.	8.9µM	.
CC1(C)C(=O)Nc2ccccc2N1C(=O)CN1C(=O)c2ccccc2C1=O	.	.	.
Cc1ccc(S(=O)(=O)Nc2ccc(O)c3cccnc23)cc1	.[11.5 µM]	10µM	.
Cc1ccc(NS(=O)(=O)c2ccc3c(c2)oc(=O)n3C)cc1	.	.	.
SMILES	ASM inhibitor	PKM2 act	IL2 activator
Cc1cc(C)c2nc(N(CCCN(C)C)C(=O)C3=COCCO3)sc2c1	.	/	.
Cc1cccc2cc(C(c3nnnn3C(C)(C)C)N3CCN(C(=O)c4ccco4)CC3)c(=O)[nH]c12 (centres undefined)	.	.	.
COc1ccccc1CNc1ncnc2nc[nH]c12	.	.	.
CC(=O)Nc1sc(N/N=C/c2ccc(O)cc2)nc1-c1ccc(C)cc1	.	18µM	.
CCC(C)(C)n1nnnc1C(c1cc2cc(C)cc(C)c2[nH]c1=O)N1CCN(C(=O)c2ccco2)CC1 (centres undefined)	.	14.1µM	.
Cc1cccc(OCCSc2nc3c([nH]2)c(=N)ncn3Cc2ccccc2)c1	.	.	.
Cc1ccc(NS(=O)(=O)c2ccc3c(c2)oc(=O)n3C)cc1F	.	4.47µM	.
CCc1ccc(NC(=O)CSc2nc3n[nH]c(C)c3c(=N)n2-c2cccc(OC)c2)cc1	?	.	.
Cn1c(=O)c2c(ncn2CC(=O)N2CCN(c3ccccc3F)CC2)n(C)c1=O	.	.	.
Cc1cccc(N2CCN(c3nc4nonc4nc3N3CCSCC3)CC2)n1	.	.	.
C=CCN1C(=O)/C(=C2/Sc3ccc(OC)cc3N2CC)SC1=S	.	.	189
COc1cc(/C=c2\sc3nc(=O)c(-c4ccccc4)nn3c2=O)ccc1OCCC(C)C	.	.	100
Nc1c(C(=O)N/N=C/c2cccnc2)oc2nc(-c3ccccc3)cc(-c3ccco3)c12	.	.	318
CCc1ccccc1N=Cc1c(C)c(C#N)c2[nH]c3ccccc3n2c1=O	.	/	123.4
CN(C)c1ccc(C=Cc2ccnc3ccccc23)cc1N	/	/	.
Cc1ccccc1-c1cccc([C@@H]2C[C@H]3[C@H](CON3C)CN2C(=O)CCc2ccccc2)c1	.	/	.
c1ccc(OCc2nn3c(Cn4cnc5ccccc54)nnc3s2)cc1	.	4.5µM	.
Cc1sc2nc(CN3CCN(c4ccc(O)cc4)CC3)[nH]c(=O)c2c1C	.	1.26µM	.
Brc1ccccc1-c1cnco1	.	.	.
Cn1c(=O)oc2cc(S(=O)(=O)Nc3cccc(F)c3)ccc21	.	12.6µM	.
CCCC(C(=O)NCc1ccco1)N(Cc1ccco1)C(=O)CNS(=O)(=O)c1ccccc1 (centres undefined)	.	.	.
COc1ccc(C)cc1Nc1n[n+](-c2ccccc2)c(-c2cc([N+](=O)[O-])cc(OC)c2O)s1	.	.	179.9
O=C(COC(=O)c1ccc[nH]c1=O)NC1CCCCCC1	.	.	.
CCn1c(SCC(=O)Nc2ccccc2N2CCCCC2)nc2c1c(=O)n(C)c(=O)n2C	.	.	.
Cc1ccccc1-c1nc(CN2CCC(C(=O)NCCN3CCOCC3)CC2)c(C)o1	.	/	.
SMILES	ASM inhibitor	PKM2 act	IL2 activator
CCOC(=O)Cn1c(=O)c(-c2ccccc2N)nc2ccccc21	.	.	.
COc1ccnc2c1c(=O)n(Cc1cccc(Cl)c1)c(=O)n2C	.	.[0.46 µM]	.
Cc1nn(C)c(N)c1[N+](=O)[O-]	.	?	.
Nc1c(C(=O)Nc2nccs2)sc2nc(-c3cccs3)cc(C(F)(F)F)c12	.	.	104.2
CCCOc1cc(N(CC)CC)ccc1/C=C(/C#N)c1nc2ccc(C)cc2[nH]1	?	.	.
CC(C)n1c(=O)[nH]c(=O)n1C(C)C	.	/	.
CC(C)(C)NC(=O)NC(=O)CSc1ncc(C(F)(F)F)cc1Cl	.	.	.
CC(=O)C1=C(C)NC(=O)NC1c1ccccc1OCC(=O)NCCc1ccccc1 (centres undefined)	.	.	.
Cc1ccc(NS(=O)(=O)c2ccc(C(=O)NCC(c3ccco3)N(C)C)cc2)cc1 (centres undefined)	.	.	.
O=C(O)CNC(=O)/C(=C\c1ccc2c(c1)OCO2)NC(=O)c1ccc(Br)cc1	.	.	.
CCS(=O)(=O)Nc1ccc(C2=NN(C(=O)c3ccco3)C(c3ccc(C)cc3)C2)cc1 (centres undefined)	.	7.94µM	.
Cc1ccc(OC(=O)c2ccc3nc(C)sc3c2)cc1	.	.	393.6
CCc1cccc(CC)c1NC(=S)NCCc1c(C)[nH]c2ccccc12	.	.	.
CC(C)(C)c1csc(NC(=O)c2ccncc2)n1	.	.	.
O=C(Cc1ccccc1)NC1CCN(S(=O)(=O)c2ccc(C(=O)O)cc2)CC1	.	.	.
CCOc1ccc(-n2nnc3c(=O)n(CC(=O)Nc4cc(C)on4)cnc32)cc1	.	15.8µM	.
CCOC(=O)CN1C(=O)S/C(=C/c2ccc(N3CCCCC3)o2)C1=O	.	.	.
